Values without a mark were called inactive. Inconclusive results are not listed. Activity calls are given as the source filed them. Unless noted, the call rests on the fitted dose curve.

The source of these data is PubChem BioAssay (Tox21).

The nature of test [1]: qHTS assay to identify small molecule antagonists of the estrogen related receptor signaling pathway with the pleiotropic PPARgamma coactivator (PGC) from Tox21 10K library (AID 1224841; call rule not given here; further: actives are mostly falling curves and most rising ones were filed inactive; nearly all actives have a fitted effect of over 50% in size). Summed up:
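qHTS antagonist format: PGC/ERR cells, 2k/well, compound in DMSO by pin transfer after 6 h attachment, 18 h treatment at 37 C, One-Glo luminescence read at 30 min.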

Test [2] is described as follows: qHTS assay to identify small molecule agonists of the estrogen related receptor signaling pathway with the pleiotropic PPARgamma coactivator (PGC) from Tox21 10K library (AID 1224842; active means well fitted curve in the direction sought with a large enough effect in the repeat runs; an effect the other way counts as inactive or inconclusive; further: nearly all actives have a fitted effect of over 15% in size; further: potency means the concentration at half of the fitted maximal effect). The procedure, abridged: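 Luminescence from One-Glo (30 min, room temperature) measured after PGC/ERR cells had 18 h at 37 C with pinned compound (23 nL in DMSO). Cells had been seeded at 2,000 per well and pre-incubated 6 h.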

Test [3] addresses Thyrotropin receptor (Homo sapiens) (UniProt P16473). The test can be described thus: qHTS assay to identify small molecule agonists of the thyroid stimulating hormone receptor (TSHR) signaling pathway (AID 1224843). Further: nearly all actives have a fitted effect of over 45% in size. The procedure, abridged: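 HEK293 cells stably bearing the thyrotropin receptor were plated at 800 cells/well and challenged with compound (30 min, RT). Accumulated cAMP was quantified via cAMP-d2 competing for cryptate-tagged antibody.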

Test [4] is described as follows: qHTS assay to identify small molecule agonists of the hypoxia (HIF-1) signaling pathway - cell viability counter screen (AID 1224844). Further: nearly all actives have a fitted effect of over 50% in size. The procedure, abridged: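 Cells (HRE-bla ME-180, 2,000 per well) sat 5 hrs at 37C, got compound for 17 hrs, were read for CCF4-AM FRET, and were finally lysed with CellTiter-Glo for a 30 min room-temperature luminescence read.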

Test [5] can be described thus: qHTS assay to identify small molecule agonists of H2AX (AID 1224845; active means well fitted activation curve with a large enough effect in the signal ratio in the repeat runs, not every such curve was filed as active; the % refers to the signal ratio). Summed up:
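Phospho-H2AX Ser139 measured by HTRF (ex 320 nm; em 665 and 620 nm) after 24 hr antibody incubation. Compounds, 15 concentrations, 0.76% DMSO, were applied to CHO-K1 cells for 3hr at 37C before lysis.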

Test [6] in a line: qHTS assay to identify small molecule agonists of the hypoxia (HIF-1) signaling pathway (AID 1224846; active means well fitted activation curve with a large enough effect in the signal ratio in the repeat runs, not every such curve was filed as active; the % refers to the signal ratio). The procedure, abridged:
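A low-serum medium (0.5% dialyzed FBS) holding 2,000 HRE-bla ME-180 cells per well is preincubated for 5 hrs, dosed with compounds by pintool, and kept a further 17 hrs at 37C, 5% CO2 before CCF4-AM FRET detection of beta-lactamase.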

Test [7] in a line: qHTS assay to identify small molecule agonists of H2AX - cell viability counter screen (AID 1224847). Further: top concentration of the series differs between compounds; nearly all actives have a fitted effect of over 30% in size. The procedure, abridged:
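Cytotoxicity counter screen in wild-type CHO-K1 cells: a 3 hr compound treatment at 37C across 15 concentrations, followed by CellTiter-Glo luminescence to gauge viable cells.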

Test [8] can be described thus: qHTS assay to identify small molecule antagonists of the estrogen related receptor (ERR) signaling pathway from Tox21 library (AID 1224848; active means well fitted curve in the direction sought with a large enough effect in the repeat runs; an effect the other way counts as inactive or inconclusive; further: nearly all actives have a fitted effect of over 50% in size). The procedure, abridged: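 Reading was by luminescence 30 min after ONE-Glo addition. Before that, ERR cells at 2,000 per well had rested 6 h at 37 C/5% CO2 and then received pin-tooled compounds in DMSO for 18 h at 37 C.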
Test [9] can be described thus: qHTS assay to identify small molecule agonists of the estrogen related receptor (ERR) signaling pathway from Tox21 library (AID 1224849). Further: nearly all actives have a fitted effect of over 15% in size. The note with it: ERR reporter cell line, ONE-Glo luciferase, 18 h; at 92.4 µM (top of the series) unless noted. The procedure, abridged: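 Screening used an NTP-provided ERR luciferase cell line. Compounds in DMSO were added 6 h after seeding and left 18 h at 37 C before a 30 min ONE-Glo step and luminescence reading.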

Test [10] is described as follows: qHTS RealTime-Glo MT Cell Viability Assay in HepG2 cells - 24 hour (AID 1224867; active means well fitted curve in the direction sought with a large enough effect in the repeat runs; an effect the other way counts as inactive or inconclusive; further: nearly all actives have a fitted effect of over 50% in size). Summed up:
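Tox21 10K library screened in qHTS format on HepG2 cells carrying RealTime-Glo reagents. Compounds were added after a 5 h preincubation, and the luminescent signal from continuous culture was measured repeatedly during 40 h treatment.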
On the % scale 0 is the no-effect control and ±100 the full control effect.

Thyrotropin receptor (Homo sapiens), sequence (P16473 whole entry, looked up): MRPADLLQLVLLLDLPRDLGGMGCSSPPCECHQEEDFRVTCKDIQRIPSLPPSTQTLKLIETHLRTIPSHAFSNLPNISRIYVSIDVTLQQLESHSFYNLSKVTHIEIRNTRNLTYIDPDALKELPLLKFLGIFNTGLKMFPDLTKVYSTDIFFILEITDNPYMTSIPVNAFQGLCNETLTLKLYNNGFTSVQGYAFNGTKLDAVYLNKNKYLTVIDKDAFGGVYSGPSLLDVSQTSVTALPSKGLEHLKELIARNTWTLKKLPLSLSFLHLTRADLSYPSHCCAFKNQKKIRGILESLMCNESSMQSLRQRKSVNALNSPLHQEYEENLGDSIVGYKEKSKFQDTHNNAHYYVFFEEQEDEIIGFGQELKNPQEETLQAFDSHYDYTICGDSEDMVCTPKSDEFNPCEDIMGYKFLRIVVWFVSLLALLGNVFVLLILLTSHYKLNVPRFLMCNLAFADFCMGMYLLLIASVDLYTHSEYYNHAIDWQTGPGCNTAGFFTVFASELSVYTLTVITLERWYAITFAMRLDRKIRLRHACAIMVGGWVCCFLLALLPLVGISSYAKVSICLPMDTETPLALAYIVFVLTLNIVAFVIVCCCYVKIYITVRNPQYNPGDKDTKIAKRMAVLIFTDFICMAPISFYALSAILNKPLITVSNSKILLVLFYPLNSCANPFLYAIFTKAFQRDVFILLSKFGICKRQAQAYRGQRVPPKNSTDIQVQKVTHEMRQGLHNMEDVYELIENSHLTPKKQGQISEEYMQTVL

`CC1(C)CC(N)CC(C)(C)N1`: the Potency entry in test [1], in test [2] and in test [3] was “inactive” in each case. The result in [4], in test [5], in test [6], in [7], in [8] and in test [10] was inactive. Further, in test [9], the activity change, positive = activation was 4.2%.

Turning to `C=CCn1cc[n+](C)c1`, the Potency result in [1], in [2] and in test [3] was “inactive” throughout. The compound was classed as inactive in test [5], in test [6], in [7] and in [8]. The activity change, positive = activation in [9] was 5.14%.

Take `O=C(O)Cc1c(Cl)ccc(Cl)c1Cl`: the Potency result in test [1], in test [2] and in [3] was “inactive” each time. Further, the call in test [4], in test [6], in test [7], in test [8] and in test [10] was inactive. The activity change, positive = activation in test [9] was 6.33%.

As to `CCN1CCN(C(=O)N[C@@H](C(=O)N[C@@H]2C(=O)N3[C@@H]2SC(C)(C)[C@H]3C(=O)O)c2ccccc2)C(=O)C1=O`, the Potency entry in [1], in test [2] and in [3] was “inactive” throughout. Also, the outcome in [4], in [5], in test [7] and in test [8] was inactive. Moreover, the activity change, positive = activation in test [9] is 8.89% [at 42.5 µM].

Consider `Cc1ccc(OC(=O)CC(C)C)cc1`, for which the Potency result in [1], in test [2] and in [3] was “inactive” each time. For the same compound, the compound was classed as inactive in [5], in test [6], in [7], in [8] and in test [10]. For the same compound, the activity change, positive = activation in test [9] was -0.118%.

Consider `CC(=O)Nc1ccc(OCCOCCOc2ccc(NC(C)=O)cc2)cc1`, for which the Potency result in test [1], in test [2] and in test [3] was “inactive” each time. For the same compound, the result in test [4], in [5], in test [6], in [7] and in test [10] was inactive. The activity change, positive = activation in [9] was -16.6% [at 42.5 µM].

With `CCC(C)c1nccnc1OC` (stereo unspecified), the Potency entry in [1], in test [2] and in test [3] was “inactive” each time. For the same compound, the result in [5], in [6], in test [7], in [8] and in test [10] was inactive. For the same compound, the activity change, positive = activation in test [9] was 1.46%.

As to `CCCCCCC(=O)c1ccccc1`, the Potency entry in test [1], in test [2] and in test [3] was “inactive” throughout. The call in [4], in test [5], in test [6], in test [7], in test [8] and in test [10] was inactive. For the same compound, the activity change, positive = activation in test [9] is 3.5%.

On to `N=C(N)S(=O)O`, for which the Potency entry in test [1], in test [2] and in test [3] was “inactive” each time. Besides, the outcome in test [4], in test [5], in [6], in test [7], in [8] and in test [10] was inactive. In test [9], the activity change, positive = activation is 2.21%.

Take `CCCCC(CC)COC(=O)CC#N` (stereo unspecified): the Potency result in test [1], in test [2] and in test [3] was “inactive” each time. The outcome in test [4], in [5], in [6], in [7], in test [8] and in test [10] was inactive. For the same compound, the activity change, positive = activation in [9] was -0.23%.

On to `CCCC(C)C(O)CC` (stereo unspecified), for which the Potency entry in test [1], in test [2] and in test [3] was “inactive” each time. Besides, the call in test [4], in [5], in test [6], in [7], in test [8] and in [10] was inactive. For the same compound, the activity change, positive = activation in test [9] is -0.957%.

For `NNC(=O)OCc1ccccc1`, the Potency result in test [1], in test [2] and in [3] was “inactive” throughout. For the same compound, the compound was called inactive in [4], in test [5], in [6], in [7], in [8] and in [10]. Moreover, the activity change, positive = activation in test [9] was -10.3%.

For `C[C@]12C=CC(=O)C=C1[C@@H](F)C[C@@H]1[C@@H]2[C@@H](O)C[C@@]2(C)[C@H]1CC[C@]2(O)C(=O)CO`, the Potency entry in test [1] and in test [3] was “inactive” throughout. The Potency in test [2] is 6.68 µM (active). Further, the call in [5], in test [6], in [7] and in test [8] was inactive. Also, the activity change, positive = activation in test [9] is -4.03% [at 42.5 µM].

For `O=S(=O)(O)c1cc(I)c(O)c2ncccc12`, the Potency entry in test [1], in test [2] and in test [3] was “inactive” in each case. The result in [4], in test [6], in [7], in [8] and in [10] was inactive. The activity change, positive = activation in [9] is 2.69% [at 42.5 µM].

In the case of `CC/C=C/CCCCCCCCCCOC(C)=O`, the Potency result in test [1], in test [2] and in test [3] was “inactive” each time. The compound was classed as inactive in test [4], in test [5], in [6], in test [8] and in [10]. For the same compound, in test [9], the activity change, positive = activation was 0.111%.

With `CC(C)(Sc1cc(C(C)(C)C)c(O)c(C(C)(C)C)c1)Sc1cc(C(C)(C)C)c(O)c(C(C)(C)C)c1`, the Potency entry in test [1], in test [2] and in test [3] was “inactive” in each case. Also, the compound was called inactive in test [5], in test [7] and in [8]. In addition, the activity change, positive = activation in [9] was 3.41% [at 42.5 µM].

As for `CO/N=C(\C(=O)O)c1csc(NC(=O)CCl)n1`, the Potency result in test [1] and in test [2] was “inactive” in each case. The result in test [4], in [5], in test [6], in test [7] and in test [8] was inactive. Besides, the activity change, positive = activation in [9] was 4.95% [at 42.5 µM].

On to `CC(=O)c1c(C)cc(C(C)(C)C)cc1C`, for which the Potency entry in [1] and in test [2] was “inactive” in each case. Also, the call in test [4], in test [5], in [6] and in test [8] was inactive. Further, the activity change, positive = activation in test [9] is -1.7%.

On to `COC(=O)N/N=C/c1c[n+]([O-])c2ccccc2[n+]1[O-]`, for which the Potency result in test [1], in test [2] and in [3] was “inactive” throughout. Further, the outcome in test [6], in [7], in test [8] and in test [10] was inactive. Also, in [9], the activity change, positive = activation was 16.4% [at 42.5 µM].

As to `CN1C(CCl)Nc2cc(Cl)c(S(N)(=O)=O)cc2S1(=O)=O` (stereo unspecified), the Potency entry in [1] and in test [2] was “inactive” throughout. Further, the outcome in test [4], in test [5], in test [6], in test [7], in test [8] and in test [10] was inactive. The activity change, positive = activation in test [9] was 0.151% [at 42.5 µM].

For `CN(C)CCC[C@@]1(c2ccc(F)cc2)OCc2cc(C#N)ccc21`, the Potency entry in test [2] and in test [3] was “inactive” in each case. In addition, the result in [4], in test [5], in [7], in test [8] and in test [10] was inactive. Besides, the activity change, positive = activation in [9] was -3.55% [at 42.5 µM].

`CNC(=O)c1c(I)c(NC(C)=O)c(I)c(C(=O)O)c1I`: the Potency entry in test [1] and in test [2] was “inactive” in each case. Besides, the outcome in [4], in [6], in [7], in [8] and in test [10] was inactive. The activity change, positive = activation in test [9] is 2.26% [at 42.5 µM].

Turning to `CCCCCCCC(=O)N(C)C`, the Potency result in test [1] and in test [2] was “inactive” each time. Besides, the result in [4], in test [5], in [6], in test [7] and in [8] was inactive. Besides, in [9], the activity change, positive = activation is 2.8%.
